What was measured:
[1] = qHTS profiling for inhibitors of Plasmodium falciparum (3D7) proliferation (AID 743322);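 further: infected erythrocytes exposed to compound for 72 h before lysis; 100% = DMSO vehicle wells and 0% = 0.29 µM artemisinin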; conditions: P. falciparum 3D7 proliferation; at 28.7 µM (top of the series)
Procedure, shortened: (§1)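 Parasite DNA was quantified by SYBR Green I fluorescence (ex 485, em 535 nm) after overnight lysis in saponin/Triton buffer at room temperature. Cultures at 0.3% parasitemia and 2.5% hematocrit were first exposed to compound for 72 h at 37 C; signals were normalised to artemisinin (0.29 uM) and vehicle wells.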

[2] = qHTS profiling for inhibitors of Plasmodium falciparum (DD2) proliferation (AID 743323); conditions: lower = more inhibition; at 28.7 µM (top of the series)
Procedure, shortened: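 1536-well qHTS; infected RBCs 0.3% parasitemia/2.5% Hct final; cpd 72 h 37 C 5% CO2; lysis buffer + SYBR Green I, o/n RT dark; FI 485/535; norm. to 0.29 uM artemisinin and DMSO, plate-stack corrected.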

[3] = qHTS profiling of the MIPE4 collection as inhibitors of Plasmodium falciparum (3D7) proliferation (AID 743344);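 further: scaled between DMSO vehicle wells and 0.29 µM artemisinin as full inhibition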; conditions: P. falciparum 3D7 in erythrocytes, SYBR Green DNA fluorescence, 72 h; at 28.5 µM (top of the series) unless noted
Procedure, shortened: as §1

[4] = qHTS profiling of the MIPE4 collection as inhibitors of Plasmodium falciparum (DD2) proliferation (AID 743345); conditions: P. falciparum Dd2 in erythrocytes, SYBR Green DNA, 72 h; at 28.5 µM (top of the series) unless noted
Procedure, shortened: as §1

[5] = qHTS profiling of the MIPE4 collection as inhibitors of Plasmodium falciparum (DD2) proliferation (Rep 2) (AID 743346); conditions: P. falciparum Dd2 in erythrocytes, SYBR Green DNA, 72 h; at 28.5 µM (top of the series) unless noted
Procedure, shortened: as §1

[6] = qHTS profiling of the MIPE4 collection as inhibitors of Plasmodium falciparum (HB3) proliferation (AID 743347);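 further: plate controls were DMSO vehicle wells for no effect and artemisinin wells for full effect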; conditions: P. falciparum HB3 in erythrocytes, SYBR Green DNA, 72 h; at 28.5 µM (top of the series) unless noted
Procedure, shortened: as §1

[7] = High-throughput drug toxicity screening in the BPDCN cell line Gen2.2 (AID 1224824); conditions: Gen2.2 BPDCN cells; at 45.8 µM (top of the series) unless noted;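 further: cells exposed to compounds for 48 h before reading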
Procedure, shortened: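 Seed 500 exponentially growing Gen2.2 cells/well; add compounds by pin tool; incubate 48 h, 37 °C, 5% CO2; add CellTiter-Glo, 15 min RT; read luminescence. % activity vs DMSO (100%) and bortezomib (0%).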

[8] = High-throughput drug toxicity screening in the BPDCN cell line Cal-1 (AID 1224825); conditions: Cal-1 BPDCN cell viability, qHTS; at 45.8 µM (top of the series) unless noted
Procedure, shortened: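 CellTiter-Glo luminescence after 48 h compound exposure; percent activity scaled with DMSO as 100% and bortezomib (9.2 uM final) as 0%. Cal-1 cells seeded at 500/well in RPMI, 10% FBS, no phenol red.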

[9] = qHTS profiling for inhibitors of Plasmodium falciparum (HB3) proliferation (AID 743324); conditions: Plasmodium falciparum HB3 blood-stage proliferation; at 28.7 µM (top of the series);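 further: 100% = DMSO vehicle wells and 0% = artemisinin-treated control wells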
Procedure, shortened: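 SYBR Green fluorescence (485 ex/535 em) of lysed cultures, incubated overnight at room temperature in the dark, quantifies parasite DNA. Infected erythrocytes at 0.3% parasitemia and 2.5% hematocrit were exposed 72 h; values normalized to DMSO and 0.29 uM artemisinin controls.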

Structure (SMILES) | remaining parasite growth % (stronger effect = lower value) [1] [%] | activity, percent of control [2] [%] | parasite growth, % of DMSO control [3] | parasite growth remaining, % of DMSO control (lower = more inhibition) [4] | parasite growth, % of control (lower = inhibition) [5] | growth, % of control [6] | cell viability, % of control (lower = more cytotoxic) [7] | viability (% of control) [8] | remaining proliferation (% of control), lower = more inhibition [9] [%]
Nc1ccccc1NC(=O)c1ccc(CNc2nccc(-c3cccnc3)n2)cc1 | -1.31 | 0.67 | 5.35% | 7.08% | 7.5% | 2.52% | 12.7% | 5.36% | 
C1Cc2[nH]nc(-c3nn[nH]n3)c2C1 | 48.8 | 98.8 |  | 93.2% | 178% | 108% | 194% | 98.5% | 
CN1CCC(CNc2ccc3ncc(-c4cccc(OC(F)(F)F)c4)n3n2)CC1 | -1.19 | -0.747 | 5.42% | 6.44% | 10.4% | 8.22% | 11.1% | 7.35% | 
Nc1cc(C(F)(F)F)c(-c2cc(N3CCOCC3)nc(N3CCOCC3)n2)cn1 | 90.8 | 69.9 |  | 94% | 41.5% | 18.9% | 9.37% | 11.1% | 58.8
CCn1cc(-c2ccnc3[nH]c(-c4cccc(CN(C)C)c4)cc23)c(-c2ccc(NC(=O)N(C)C)cc2)n1 |  |  | 5% | 8.23% | 9.35% | 5.95% | 3.65% | 2.71% | 
O=C1CCC[C@@H]2[C@H]3CCC[N+]4([O-])CCC[C@@H](CN12)[C@@H]34 (stereo partly specified) |  |  | 64.9% | 33.8% | 61.6% | 68.6% | 92.5% | 100% | 
Nc1ccn([C@@H]2O[C@H](CO)[C@H](O)C2(F)F)c(=O)n1 |  |  | 19.5% | 10.3% | 8.03% | 42.2% | 144% | 11.1% | 
CC=C1NC(=O)[C@H]2CSSCCC=C[C@H](CC(=O)N[C@H](C(C)C)C(=O)N2)OC(=O)[C@H](C(C)C)NC1=O | 95.6 | 92.5 |  | 8.63% | 12.2% | 8.43% | 5.71% | 4.69% | 98.4
COc1cccc(Nc2c(C(N)=O)cnc3c(C)cc(S(=O)(=O)c4cccc(C(=O)N(C)C)c4)cc23)c1 |  |  | 37.9% [at 9.64 µM] | 90.5% [at 9.64 µM] | 40% [at 9.64 µM] | 90% [at 9.64 µM] | 216% [at 23.2 µM] | 108% [at 23.2 µM] | 
c1cc(-c2cnn3cc(-c4ccc(OCCN5CCCCC5)cc4)cnc23)ccn1 | 6.04 | 13.9 |  | 6.66% | 10.1% | 4.45% | 2.64% | 3.8% | 12
Nc1ccc(C(=O)c2cc3c(ccc4ccccc43)[nH]2)cc1 | 114 | 98.8 |  | 83.6% | 118% | 409% | 66.8% | 8.09% | 99.1
Nc1nc(-c2nn(Cc3ccccc3F)c3ncccc23)nc(N)c1N1CCOCC1 |  |  | 28.3% |  |  |  | 199% | 101% | 
CCN1CCN(Cc2ccc(-c3cc4c(N[C@H](C)c5ccccc5)ncnc4[nH]3)cc2)CC1 | -0.0025 | 1.84 |  | 8.31% | 7.53% | 8.9% | 42.9% | 6.05% | 0.0196
COc1ccc2c(c1)CC[C@@H](CN(C)CC(=O)O)[C@H]2c1ccccc1 | 101 | 98.6 | 31.6% | 35.4% | 28.4% | 24.2% | 39.9% | 21.4% | 
COc1cccc(-c2ccc(NC(=O)C3=C(C(=O)O)CCC3)c(F)c2)c1 |  |  | 64.2% | 90.8% | 53% | 78.8% | 19% | 4.11% | 
Clc1cccc(-c2nnnn2Cc2cccnc2)c1Cl |  |  | 72.2% | 95.6% | 84.8% | 86.1% | 164% | 95.3% | 
COc1cc2nccc(Oc3ccc(NC(=O)C4(C(=O)Nc5ccc(F)cc5)CC4)cc3)c2cc1OC | 3.02 | 14.8 |  | 10.7% | 7.46% | 2.54% | 5.49% | 5.29% | 
Cc1cc(Nc2cc(N3CCN(C)CC3)nc(Sc3ccc(NC(=O)C4CC4)cc3)n2)n[nH]1 | 39.3 | 68.3 |  | 16% | 22.4% | 2.93% | 36.4% | 12.3% | 9.14
CNC(=O)c1ccc(-c2cnc3ncc(Cc4ccc5ncccc5c4)n3n2)cc1F |  |  | 19.3% | 41.8% | 37.1% | 10.4% | 48.9% | 92.3% | 
Nc1ccccc1NC(=O)c1ccc(CNC(=O)OCc2cccnc2)cc1 | 99.2 | 92.8 | 25.3% | 31.3% | 25.4% | 7.7% | 2.59% | 5.69% | 
Nc1ccn([C@@H]2CS[C@H](CO)O2)c(=O)n1 |  |  | 404% [at 57.5 µM] | 100% [at 57.5 µM] | 146% [at 57.5 µM] | 263% [at 57.5 µM] | 218% [at 92.2 µM] | 11% [at 92.2 µM] | 
COc1ccc2c(OCc3nnc4ccc(-c5ccccc5)nn34)ccnc2c1 |  |  | 53.1% | 97.5% | 67% | 59.2% | 170% | 105% | 

— PubChem BioAssay (NCATS)
